Measured values taken from PubChem BioAssay.
Records with an inconclusive call do not appear. Activity calls are given as the source filed them.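 Rule for the calls, unless noted: active = normalized viability below 100% at a tested concentration; inactive = the rest.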

How the values were obtained:
[1] = viability loss in pontine glioma line – cell-based, SU-DIPG-XVII, MIPE5.0, CellTiter-Glo, qHTS, dose response (AID 1347060; cut-off not given, nearly all actives have AC50 up to about 26 µM;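 for AC50: cells exposed to compound for 48 hours before viability readout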); conditions: CellTiter-Glo ATP luminescence
[2] = viability loss in pontine glioma line – cell-based, SU-DIPG-IV, MIPE4.0, CellTiter-Glo, qHTS, dose response (AID 1347063; cut-off not given, nearly all actives have AC50 up to about 30 µM;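 note: compound exposure lasted 48 hours before the viability readout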); conditions: CellTiter-Glo ATP luminescence
[3] = viability loss in pontine glioma line – cell-based, SU-DIPG-XIII, MIPE5.0, CellTiter-Glo, qHTS, dose response (AID 1347064; cut-off not given, nearly all actives have AC50 up to about 23 µM;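 for AC50: cells exposed to compound for 48 hours before the viability read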); conditions: CellTiter-Glo ATP luminescence
[4] = viability loss in pontine glioma line – cell-based, SU-DIPG-XXV, MIPE5.0, CellTiter-Glo, qHTS, dose response (AID 1347065; cut-off not given, nearly all actives have AC50 up to about 26 µM;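 note: cells exposed to compound for 48 hours before ATP readout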); conditions: CellTiter-Glo ATP luminescence
[5] = JHH-DIPG-1 glioma cell viability, MIPE5.0 library, CellTiter-Glo luminescence, qHTS (AID 1347067; cut-off not given, nearly all actives have AC50 up to about 26 µM;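 note: cells exposed to compound for 48 hours before readout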); conditions: JHH-DIPG-1 glioma viability, CellTiter-Glo ATP luminescence
[6] = growth inhibition of DIPG cells – cell-based, MIPE5.0 library, qHTS (AID 1347068; cut-off not given, nearly all actives have IC50 up to about 30 µM;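 for IC50: cells exposed to compound for 48 hours before viability readout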); conditions: SU-DIPG-XXV viability
[7] = viability loss with induced miR-34 in A549 – imaging, A549 dox-inducible miR-34, nuclei and caspase counts, primary screen (AID 1347080;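 active = compounds whose cell count with miR-34 switched on is under 0.7 times the count with it off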); conditions: A549 miR-34 inducible, Hoechst nuclei count, 48 h
[8] = MELAS cybrid and Rieske KO viability enhancers – cell-based, MELAS cybrids, Rieske KO mouse fibroblasts, CellTiter-Glo, primary screen (AID 1508586;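 active = mean z-score across replicates of 1.96 or higher in either the MELAS or the Rieske mutant cell line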;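 note: z relative to plate mean and SD of compound and empty wells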); conditions: low glucose
[9] = viability loss in pontine glioma line – cell-based, JHH-DIPG-1, MIPE4.0, CellTiter-Glo, qHTS, dose response (AID 1347062; cut-off not given, nearly all actives have AC50 up to about 27 µM;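 for AC50: cells exposed to compound for two days before readout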); conditions: JHH-DIPG-1 viability, CellTiter-Glo ATP luminescence
[10] = compounds altering HSF1 focus formation in cells – imaging, Selleck Cancer Library (AID 1347162; in the data active = plate-normalised HSF1 focus index below about 0.46); conditions: human cells, HSF1 nuclear foci imaging, at 10 µM; SSMD: measured here: HSF1 foci SSMD mean; cell count: measured here: cell number; plate-normalised HSF1 focus index: stronger effect = lower value
[11] = growth inhibition of DIPG cells – cell-based, MIPE4.0 library, CellTiter-Glo luminescence, qHTS (AID 1347066; cut-off not given, nearly all actives have AC50 up to about 30 µM;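 note: cells exposed to compound for 48 hours before readout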); conditions: SU-DIPG-VI viability, CellTiter-Glo ATP luminescence
[12] = drug combination growth inhibition, ovarian cancer – cell-based, oncology-focused library, rucaparib conditional, profiling panel (AID 1508598); conditions: patient-derived ovarian cancer cells, CellTiter-Glo viability, 144 h, stronger effect = lower value
[13] = stronger effect = lower value, cell number ratio, induced over uninduced
[14] = measured here: relative caspase fold change +Dox/-Dox
[15] = measured here: total cells with miR-34 induction, stronger effect = lower value
[16] = measured here: total cells without miR-34 induction
[17] = MELAS cybrid survival, CellTiter-Glo 48 h, stronger effect = higher value
[18] = Rieske KO mouse fibroblast survival, CellTiter-Glo 72 h
[19] = at 0.000305 µM, OCI-C5x cells, with rucaparib 10 µM, 100% = cells with rucaparib alone
[20] = at 0.000305 µM, OCI-C5x cells, without rucaparib
[21] = at 0.000305 µM, OCI-P5x cells, with rucaparib 20 µM, 100% = cells with rucaparib alone
[22] = at 0.000305 µM, OCI-P5x cells, without rucaparib
[23] = at 0.00122 µM, OCI-C5x cells, with rucaparib 10 µM, 100% = cells with rucaparib alone
[24] = at 0.00122 µM, OCI-C5x cells, without rucaparib
[25] = at 0.00122 µM, OCI-P5x cells, with rucaparib 20 µM, 100% = cells with rucaparib alone
[26] = at 0.00122 µM, OCI-P5x cells, without rucaparib
[27] = at 0.00488 µM, OCI-C5x cells, with rucaparib 10 µM, 100% = cells with rucaparib alone
[28] = at 0.00488 µM, OCI-C5x cells, without rucaparib
[29] = at 0.00488 µM, OCI-P5x cells, with rucaparib 20 µM, 100% = cells with rucaparib alone
[30] = at 0.00488 µM, OCI-P5x cells, without rucaparib
[31] = at 0.0195 µM, OCI-C5x cells, with rucaparib 10 µM, 100% = cells with rucaparib alone
[32] = at 0.0195 µM, OCI-C5x cells, without rucaparib
[33] = at 0.0195 µM, OCI-P5x cells, with rucaparib 20 µM, 100% = cells with rucaparib alone
[34] = at 0.0195 µM, OCI-P5x cells, without rucaparib
[35] = at 0.0781 µM, OCI-C5x cells, with rucaparib 10 µM, 100% = cells with rucaparib alone
[36] = at 0.0781 µM, OCI-C5x cells, without rucaparib
[37] = at 0.0781 µM, OCI-P5x cells, with rucaparib 20 µM, 100% = cells with rucaparib alone
[38] = at 0.0781 µM, OCI-P5x cells, without rucaparib
[39] = at 0.313 µM, OCI-C5x cells, with rucaparib 10 µM, 100% = cells with rucaparib alone
[40] = at 0.313 µM, OCI-C5x cells, without rucaparib
[41] = at 0.313 µM, OCI-P5x cells, with rucaparib 20 µM, 100% = cells with rucaparib alone
[42] = at 0.313 µM, OCI-P5x cells, without rucaparib
[43] = at 1.25 µM, OCI-C5x cells, with rucaparib 10 µM, 100% = cells with rucaparib alone
[44] = at 1.25 µM, OCI-C5x cells, without rucaparib
[45] = at 1.25 µM, OCI-P5x cells, with rucaparib 20 µM, 100% = cells with rucaparib alone
[46] = at 1.25 µM, OCI-P5x cells, without rucaparib
[47] = at 5 µM, OCI-C5x cells, with rucaparib 10 µM, 100% = cells with rucaparib alone
[48] = at 5 µM, OCI-C5x cells, without rucaparib
[49] = at 5 µM, OCI-P5x cells, with rucaparib 20 µM, 100% = cells with rucaparib alone
[50] = at 5 µM, OCI-P5x cells, without rucaparib

COc1cccc2cc(-c3nc(C4CCC(C(=O)O)CC4)n4ncnc(N)c34)[nH]c12 (stereo not drawn)
active: AC50 [1] 5.9 µM | AC50 [2] 0.166 µM | AC50 [3] 3.72 µM | AC50 [4] 2.63 µM | AC50 [5] 1.18 µM | z-score [8, 17] 4.23
-0.621: z-score [8, 18]
inactive: outcome [6] | fold change [7, 13] 0.965
0.637: fold change [7, 14]
3250: cell count [7, 15]
3360: cell count [7, 16]

CCOc1cc(/C=C2/C(=O)N(c3ccccc3)N=C2C)cc(Cl)c1OCC(=O)OC
inactive: outcome [1] | outcome [9] | outcome [4] | outcome [5] | outcome [6] | plate-normalised HSF1 focus index [10] 1.07
6670: cell count [10]
1.24: SSMD [10]

CC(C)C[C@@H](N)[C@H](O)C(=O)N[C@H](C(=O)N[C@H](C(=O)N[C@@H](CC(=O)O)C(=O)O)C(C)C)C(C)C
inactive: outcome [1] | outcome [2] | outcome [3] | outcome [4] | outcome [11] | outcome [5] | outcome [6]

COc1c(OCCCN2CCOCC2)ccc2c3n(c(=NC(=O)c4cnc(N)nc4)nc12)CCN3
active: AC50 [1] 0.27 µM | AC50 [2] 0.102 µM | AC50 [3] 0.27 µM | AC50 [4] 0.0959 µM | AC50 [11] 0.0457 µM | AC50 [5] 0.191 µM | IC50 [6] 0.382 µM

Cc1cnc(NC(=O)Nc2cc(Br)c(C)cc2OC[C@@H]2CNCCO2)cn1
6470: cell count [10]
3.14: SSMD [10]
active: AC50 [1] 8.33 µM | AC50 [9] 1.18 µM | AC50 [4] 8.33 µM | AC50 [5] 20.9 µM | viability [12, 21] 65.9% | viability [12, 22] 19.8% | viability [12, 23] 84.2% | viability [12, 24] 88.9% | viability [12, 25] 47.7% | viability [12, 26] 17.5% | viability [12, 37] 92.1% | viability [12, 39] 96% | viability [12, 40] 98% | viability [12, 41] 73.6% | viability [12, 42] 94.9% | viability [12, 43] 60.4% | viability [12, 44] 71.2% | viability [12, 45] 43% | viability [12, 46] 85.9% | viability [12, 47] 3.26% | viability [12, 48] 46.4% | viability [12, 49] 0.466% | viability [12, 50] 7.42%
inactive: plate-normalised HSF1 focus index [10] 1.16 | viability [12, 19] 111% | viability [12, 20] 118% | viability [12, 27] 103% | viability [12, 28] 121% | viability [12, 29] 114% | viability [12, 30] 109% | viability [12, 31] 109% | viability [12, 32] 113% | viability [12, 33] 107% | viability [12, 34] 104% | viability [12, 35] 102% | viability [12, 36] 117% | viability [12, 38] 105%

N#CCNC(=O)c1ccc(-c2ccnc(Nc3ccc(N4CCOCC4)cc3)n2)cc1
-1.38: z-score [8, 18]
7330: cell count [10]
inactive: fold change [7, 13] 0.941 | plate-normalised HSF1 focus index [10] 0.876 | viability [12, 19] 109% | viability [12, 20] 113% | viability [12, 21] 105% | viability [12, 22] 104% | viability [12, 23] 103% | viability [12, 24] 108% | viability [12, 25] 105% | viability [12, 26] 103% | viability [12, 27] 110% | viability [12, 28] 117% | viability [12, 29] 106% | viability [12, 31] 109% | viability [12, 32] 104% | viability [12, 33] 103% | viability [12, 35] 122% | viability [12, 36] 116% | viability [12, 39] 108% | viability [12, 40] 105% | viability [12, 43] 120% | viability [12, 44] 101% | viability [12, 48] 109%
1230: cell count [7, 16]
0.89: fold change [7, 14]
1150: cell count [7, 15]
active: AC50 [1] 16.6 µM | AC50 [2] 20.9 µM | AC50 [3] 13.2 µM | AC50 [4] 16.6 µM | AC50 [5] 13.2 µM | IC50 [6] 18.6 µM | z-score [8, 17] 5.22 | viability [12, 30] 96.8% | viability [12, 34] 93.3% | viability [12, 37] 96.9% | viability [12, 38] 92.3% | viability [12, 41] 90.7% | viability [12, 42] 66.2% | viability [12, 45] 84.2% | viability [12, 46] 84.9% | viability [12, 47] 78.5% | viability [12, 49] 46.8% | viability [12, 50] 49%
-3.51: SSMD [10]

COc1ccccc1[C@H](c1cccc2ccccc12)[C@@](C)(C#N)C(=O)N1CCC(c2cccc(C(F)(F)F)c2)CC1
active: AC50 [2] 3.32 µM
inactive: outcome [1] | outcome [3] | outcome [4] | outcome [11] | outcome [5] | outcome [6]

O[C@@H](COc1cccc2ncccc12)CN1CCN(C2c3ccccc3[C@@H]3[C@H](c4ccccc42)C3(F)F)CC1 (stereo partly drawn)
active: AC50 [1] 20.9 µM | AC50 [2] 16.6 µM | AC50 [3] 23.5 µM | AC50 [4] 13.2 µM | AC50 [5] 23.5 µM | IC50 [6] 18.6 µM

CNC(=O)c1c(-c2ccc(F)cc2)oc2cc(N(CCO)S(C)(=O)=O)c(C3CC3)cc12
active: AC50 [9] 20.9 µM
inactive: outcome [1] | outcome [5]

CN1N=C(N)c2cn([C@@H]3O[C@H](COP(=O)(O)O)[C@@H](O)[C@H]3O)c3ncnc1c23
active: AC50 [1] 0.417 µM | AC50 [2] 0.372 µM | AC50 [3] 1.66 µM | AC50 [4] 0.105 µM | AC50 [11] 0.132 µM

Cc1ncc(-c2ccnc(Nc3ccc(S(C)(=O)=O)cc3)n2)n1C(C)C
active: AC50 [1] 5.25 µM | AC50 [2] 2.35 µM | AC50 [3] 3.72 µM | AC50 [4] 4.68 µM | AC50 [5] 4.68 µM | IC50 [6] 2.95 µM
1.12: fold change [7, 14]
1790: cell count [7, 16]
1780: cell count [7, 15]
-2.84: z-score [8, 18]
inactive: fold change [7, 13] 0.998 | z-score [8, 17] 1.7
